Assay results as given in ChEMBL document CHEMBL3433997, “St. Jude Leishmania screening dataset” (2016).

What was measured:
Format in all cases: functional
[1] = target: Solute carrier family 2, facilitated glucose transporter member 1 (Homo sapiens) (UniProt P11166); assay: ST_JUDE_LEISH: Cytotoxicity at 2uM final concentration against transgenic Leishmania Mexicana promastigotes LmGLUT1 that are glucose transport deficient and complemented with the human glucose transporter GLUT1. Activity is measured by DNA content using SYBR green in vitro
Sequence of Solute carrier family 2, facilitated glucose transporter member 1 (Homo sapiens) (P11166 whole entry): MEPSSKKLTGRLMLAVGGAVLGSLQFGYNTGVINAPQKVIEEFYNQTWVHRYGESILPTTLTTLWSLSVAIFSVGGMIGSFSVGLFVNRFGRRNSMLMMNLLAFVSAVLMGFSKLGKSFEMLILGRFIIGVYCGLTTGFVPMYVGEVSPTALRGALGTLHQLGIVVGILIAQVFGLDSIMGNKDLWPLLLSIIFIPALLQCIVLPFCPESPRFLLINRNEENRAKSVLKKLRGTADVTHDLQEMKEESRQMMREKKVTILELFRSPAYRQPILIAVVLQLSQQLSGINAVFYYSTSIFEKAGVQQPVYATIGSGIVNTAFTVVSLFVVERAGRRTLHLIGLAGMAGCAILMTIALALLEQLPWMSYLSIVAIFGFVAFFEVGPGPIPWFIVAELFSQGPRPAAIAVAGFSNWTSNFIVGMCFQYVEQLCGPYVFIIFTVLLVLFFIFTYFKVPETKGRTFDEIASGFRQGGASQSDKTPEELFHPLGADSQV

[2] = target: Hexose transporter 1 (Plasmodium falciparum) (UniProt O97467); assay: ST_JUDE_LEISH: Cytotoxicity at 2uM final concentration against transgenic Leishmania Mexicana promastigotes LmPfHT that are glucose transport deficient and complemented with the Plasmodium falciparum hexose transporter. Activity is measured by DNA content using SYBR green in vitro
[3] = target: Glucose transporter (Leishmania mexicana) (UniProt O61059); assay: ST_JUDE_LEISH: Cytotoxicity at 2uM final concentration against transgenic Leishmania Mexicana promastigotes LmGT2 that are glucose transport deficient and complemented with the L. Mexicana glucose transporter 2. Activity is measured by DNA content using SYBR green in vitro

| SMILES | inhibition [1] | inhibition [2] | inhibition [3] |
| --- | --- | --- | --- |
| O=C(/C=C/c1ccc(Cl)c(Cl)c1)N1CCC(NCc2ccc3[nH]ccc3c2)CC1 | 4.05% | 4.06% | 0.76% |
| Cc1ccccc1C1CCN(C2CCC(NC(=O)/C=C/c3ccc(OC(F)(F)F)cc3)CC2)CC1 (stereo not drawn) | -0.78% | -1.35% | 0.34% |
| CC(C)(C)NCCN(Cc1ccc(-c2ccc(C(F)(F)F)cc2)cc1)C(=O)Cn1c(SCc2ccc(F)cc2)nc(=O)c2c1CCC2 | 0.94% | 1.75% | 1.74% |
| Fc1ccc2[nH]c(-c3ccc(-c4cccc(CN5CCC(CCN6CCCCC6)CC5)c4)cc3)nc2c1 | 2.93% | 1.77% | 0.37% |
| Nc1c2ccccc2nc2cc(C(F)(F)F)ccc12 | 2.83% | 5.91% | 1.3% |
| COc1ccccc1-n1ccnc1SCC(=O)Nc1cccc(C(F)(F)F)c1 | 3.36% | 1.61% | 2.6% |
| CC(C)(CNCc1ccc(Cl)cc1)c1nc(-c2ccc(Cl)c(O)c2)c(-c2ccncc2)[nH]1 | 0.66% | 0.31% | -1.23% |
| CC1=C(C(=O)Nc2cc3cn[nH]c3cc2F)C(c2cccc(NS(C)(=O)=O)c2)CC(=O)N1 (stereo not drawn) | 2.54% | 1.97% | 2.34% |
| CCCN1CCN(CC(O)CNC(=O)Nc2ccc(Br)cc2)CC1 (stereo not drawn) | 3.68% | 4.03% | 3.09% |
| Cc1cccc(Nc2nc3nonc3nc2Nc2cccc(Cl)c2Cl)c1C | 9.75% | 7.64% | 7.5% |
| COc1ccc(-c2cccc(NC(=O)c3ccc(Cl)cc3)c2)cc1CN1CCCC1 | 11.3% | 9.27% | 5.55% |
| CC(C)N1CCN(c2ccc(OCCCCN3CCN(c4cccc(Cl)c4Cl)CC3)cc2Cl)CC1 | -1.28% | 0.44% | -2.3% |
| COc1ccc(CNC(=O)c2cnc3c(O)cccc3c2Nc2cccc(NC(=O)c3ccc(Cl)c([N+](=O)[O-])c3)c2)cc1 | 0.79% | 6.77% | 4.02% |
| COc1ccc2nccc([C@@H](O)CN3CCC(NC(=O)COc4nc(SCc5ccc(F)cc5)nc5c4CCC5)CC3)c2c1 | 1.06% | 0.81% | -3.16% |
| CC(=O)CC(=O)N1CCN(c2ccccc2)CC1 | -0.36% | -0.81% | -0.35% |
| COc1ccc2nccc([C@@H](O)CN3CCC(NCc4cc5oc(=O)[nH]c5cc4Cl)CC3)c2c1 | -1.1% | -1.56% | -0.82% |
